Screens: PubChem, National Center for Advancing Translational Sciences (NCATS)
TDP1 cell noCPT: qHTS for Inhibitors of human tyrosyl-DNA phosphodiesterase 1 (TDP1): qHTS in cells in absence of CPT | Potency, µM (series often up to 46.2 µM), for inactives: at the top dose activity change, negative = growth inhibition, hits mostly inhibitors | DT40 Tdp1-/- hTDP1 cells, no CPT, ATP luminescence, 48 h | 15% of 420,000 active; note: % is set by controls: 0 for no effect and ±100 for the full control effect; nearly all actives have a fitted effect of over 55% in size
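Chicken DT40 Tdp1-/- cells complemented with human TDP1, screened without camptothecin (DMSO vehicle only), 400 cells/well. Compounds pin-transferred, cells incubated at 37 °C for at least 48 hr. Growth read as ATP-dependent luminescence (CellTiter-Glo, 30 min at RT).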
TGFb inhibitor: TGF-b pathway inhibition. HepG2 CAGA-GFP TGF-b/SMAD3 reporter, GFP fluorescence, 18 h; TGF-beta stimulated, 500 pg/mL final. Potency, µM (doses to about 46.1 µM), inactives show at the top dose activity, negative = inhibition, usual class: inhibitors. 1.2% of 410,000 active. AID 588855; note: % is set by controls: 0 for no effect and ±100 for the full control effect; nearly all actives have a fitted effect of over 65% in size
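TGF-beta reporter screen: HEPG2 CAGA-GFP, 1% FBS, 500 pg/mL TGF-beta final, 18 h; per-cell GFP summed per well; curves fitted and categorized by class.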
DT40 TDP1 CPT: DT40-hTDP1 cell growth loss with CPT. chicken DT40 Tdp1-/-;hTDP1 cells + 20 nM CPT, ATP luminescence, 48 h. Potency, µM (top dose mostly 46.2 µM), for inactives: at the highest dose activity change, negative = growth inhibition, most hits filed as inhibitors. 12% of 420,000 active. AID 686979; note: % is set by controls: 0 for no effect and ±100 for the full control effect; nearly all actives have a fitted effect of over 55% in size
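Cell growth measured by CellTiter-Glo luminescence after a minimum 48 h, 37 C compound exposure with 20 nM CPT in Tdp1-knockout DT40 cells stably expressing hTDP1, seeded 400/well; qHTS titration format.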
HT1080NT lethal: kills 2HG-producing HT-1080-NT fibrosarcoma cells; HT-1080-NT fibrosarcoma viability, CellTiter-Glo ATP luminescence, 48 h; Potency, µM (highest dose often 46.1 µM), for the others: top-dose activity, negative = less viability, most hits filed as cytotoxic; 1.6% of 360,000 active; AID 686970;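 note: NT is the 2HG producing partner of a matched IDH1 knockdown line; 0% = DMSO-treated cells and -100% = media-only wells without cells; nearly all actives have a fitted effect of over 55% in size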
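HT-1080-NT fibrosarcoma cells (2HG-overproducing), 750 cells/well in RPMI with 5% FBS, dosed after 2 h and incubated 48 h at 37C. CellTiter-Glo luminescence normalized to DMSO and no-cell wells; concentration-response curves fitted and classed.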
HT1080 IDH1KD tx: kills HT-1080 cells with IDH1 knockdown; 2% of 360,000 active; Potency, µM (top dose mostly 46.1 µM), without a hit: at the highest dose activity, negative = toxicity, most hits filed as cytotoxic; HT-1080 IDH1 knockdown viability, ATP luminescence, 48 h;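 note: 0% = DMSO wells and -100% = cell-free medium wells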
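After a 2 h attachment period, IDH1KD HT-1080 cells took pin-transferred compound for 48 h at 37 °C; ATP-based luminescence after 10 min room-temperature reagent incubation reported viability.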
HepG2 viability: kills HepG2 cells in TGF-b inhibitor counter-screen. HepG2 CAGA-GFP viability, ATP luminescence, 18 h. Potency, µM (highest dose often 46.1 µM), without a hit: top-dose activity change, negative = cytotoxicity, most hits filed as cytotoxic. 0.76% of 410,000 active
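CellTiter-Glo luminescence gave cytotoxicity after 18 hours at 37 degrees C. The cells were HepG2 CAGA-GFP in 1% FBS DMEM, stimulated with 500 pg/mL TGF-beta after compound addition. %Activity was normalised to no-cell wells (complete cell-killing) and DMSO (no toxicity), and curves were fitted and classified.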
* marks the source's active call; other numbers are inactive results; ? = inconclusive; . = no result given; [ ] = another dose, or the depositor's remark. This is a sample that favours compounds with a hit; in the whole collection about 17% have one here. Calls come from the whole dose curve; as a rule, active = well fitted curve in the direction sought with a large enough effect; inconclusive = small, poorly fitted or top-dose-only effect, or another doubt; inactive = no such curve, though single readings can be large; an effect the other way counts as inactive or inconclusive. Potency is the fitted concentration of half-maximal effect.

SMILES | TDP1 cell noCPT | TGFb inhibitor | DT40 TDP1 CPT | HT1080NT lethal | HT1080 IDH1KD tx | HepG2 viability
COC(=O)c1ccc2nc(-c3ccccc3)c(Cc3ccc(C)cc3)n2c1 | ? | . | ? | 2% | 1% | .
CC(C)C[C@H]1CN=C(N(C)C)N1CCCCc1ccccc1 | 2.6µM* | -11% | 5.2µM* | -13% | -4% | -43%
CC(C)c1c(C(=O)N/N=C/c2ccc(OCc3ccccc3)cc2)nnn1-c1nonc1N | ? | -14% | ? | -12% | -10% | -29%
CC(C)CCNC(=O)Cn1cc(S(=O)(=O)Cc2ccc(F)cc2)c2ccccc21 | ? | ? | 26µM* | . | . | -38%
O=C(NCCCn1ccnc1)Nc1ccc2c(c1)OCO2 | 3% | 4% | 14% | -13% | -6% | -1%
Cc1cccc(C)c1NC(=O)C(c1ccccc1)N1CCC(c2ccccc2)CC1 (configuration not stated) | 15µM* | . | ? | -5% | 8% | .
CC1(C(=O)O)CCN1C(=O)c1cccc(C(F)(F)F)c1 (configuration not stated) | -7% | -23% | 9% | 2% | 11% | 2%
O=C(N[C@H]1CC[C@H](CCNC(=O)C2CC2)O[C@@H]1CO)c1ccccn1 | -2% | . | -4% | 15% | 8% | .
N#Cc1cccc(C=C(C(=O)c2ccccc2)c2ccccc2)c1 | 19µM* | . | 12µM* | 26µM* | ? | .
CCOC(=O)/C=c1\s/c(=C\c2ccc(C)cc2)c(=O)n1CC(=O)NCc1ccco1 | ? | 20% | 16µM* | 6% | 10% | 10%
O=C(CSc1ccc([N+](=O)[O-])cc1)NNC(=O)c1ccccc1F | -28% | 2% | -16% | 18% | 0% | -2%
O=C(Nc1ccc(Cl)c(S(=O)(=O)N2CCOCC2)c1)C1CCC1 | -14% | -8% | -20% | 0% | 3% | -11%
Oc1ccc(N2CCN(Cc3cc4c(cc3Br)OCCO4)CC2)cc1 | 23µM* | -13% | ? | -17% | -25% | -12%
CCc1sc(C(=O)Nc2cccc(-n3cnnn3)c2)cc1C | ? | 1% | ? | -1%[9.24 µM] | -2% | 4%
CCN(CC(=O)NCc1cccs1)C(=O)/C=C/c1cccc(Cl)c1Cl | -16% | ? | 0% | 9% | 9% | 2%
CCC(=O)N1CCc2cc(S(=O)(=O)CCC(=O)NCCC3=CCCCC3)ccc21 | -29% | 1% | ? | -3% | -1% | -17%
Cc1ccc(S(=O)(=O)N2[C@@H](c3ccc(Cl)cc3)C(C(=O)OC(C)(C)C)=CC[C@H]2c2ccc(Cl)c(Cl)c2)cc1 | 15µM* | 4% | ? | 26% | 14% | 4%
C/C=C(\C)C(=O)OC(C)(C)[C@@H]1Cc2cc3ccc(=O)oc3cc2O1 | ? | 6.3µM* | ? | -5% | 1% | -32%
Cc1cc(S(=O)(=O)NCc2ccncc2)c(C)cc1Br | 5.8µM* | ? | 8.2µM* | -27% | -19% | -54%
O=C(N/N=C/c1ccccc1[N+](=O)[O-])c1ccc(COc2ccccc2-c2ccccc2)cc1 | 12µM* | 8% | 12µM* | 7% | 10% | 3%
COC(=O)N1C(=O)[C@@](Cc2ccccc2)(c2ccccc2)N1C(=O)OC | 18µM* | 7.9µM* | ? | -24% | -12% | -97%
COc1ccc(C(=O)Cn2c(=N)n(C)c3ccccc32)cc1 | 21µM* | -2% | ? | ? | ? | -19%
CCCCCCCCCCCCCCCCCCN(CCCCCCCCCCCCCCCCCC)c1ccc(/C=C/c2ccnc3ccccc23)cc1 | -4% | -26% | -9% | . | . | -29%
